Laboratory results published in the supplement of paper PMC12645437, “Orthogonal IMiD-Degron Pairs Induce Selective Protein Degradation in Cells” (ACS Chemical Biology, 2025).
Whole data set: some 8,300 sequences, median “log2 fold change of degron read counts, EGFP-low vs EGFP+ sorted cells (limma voom), compound-induced degradation” near -1.1, cut for the highest 2% near 3.2. Many of the other results were omitted from the sample, so the highest values are more common in it than they were.

T1: CRBN, Q96SW2
T1 chain: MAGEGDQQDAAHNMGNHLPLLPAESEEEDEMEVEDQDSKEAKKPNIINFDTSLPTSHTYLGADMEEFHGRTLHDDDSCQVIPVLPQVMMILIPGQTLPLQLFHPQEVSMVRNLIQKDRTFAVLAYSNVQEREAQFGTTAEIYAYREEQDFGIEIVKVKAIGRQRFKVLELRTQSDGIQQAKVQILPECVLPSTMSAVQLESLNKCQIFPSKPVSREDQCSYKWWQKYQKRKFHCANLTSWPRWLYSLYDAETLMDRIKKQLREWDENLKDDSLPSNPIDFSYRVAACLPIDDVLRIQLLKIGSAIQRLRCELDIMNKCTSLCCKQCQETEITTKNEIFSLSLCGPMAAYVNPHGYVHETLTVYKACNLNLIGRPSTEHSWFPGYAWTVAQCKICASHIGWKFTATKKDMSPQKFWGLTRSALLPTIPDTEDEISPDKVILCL

B1: 46F_47T_49P_50I_52G_53H_54H_55F_67L_, Q9UKT9 (peptide)
chain: FTCPICGHHFTQKGNLLRHIKL
B2: 46F_47T_49E_50Q_52G_53A_54K_55F_67L_, Q9UKT9 (peptide)
chain: FTCEQCGAKFTQKGNLLRHIKL
B3: 46F_47K_49N_50I_52G_53A_54V_55F_67L_, Q9UKT9 (peptide)
chain: FKCNICGAVFTQKGNLLRHIKL
B4: 46F_47G_49P_50V_52G_53A_54V_55F_67L_, Q9UKT9 (peptide)
chain: FGCPVCGAVFTQKGNLLRHIKL
B5: 46F_47S_49P_50V_52G_53A_54V_55F_67L_, Q9UKT9 (peptide)
chain: FSCPVCGAVFTQKGNLLRHIKL
B6: 46F_47D_49P_50V_52G_53A_54V_55F_67L_, Q9UKT9 (peptide)
chain: FDCPVCGAVFTQKGNLLRHIKL
B7: 46F_47Q_49N_50I_52G_53A_54V_55F_67L_, Q9UKT9 (peptide)
chain: FQCNICGAVFTQKGNLLRHIKL
B8: 46F_47Q_49P_50V_52G_53A_54V_55F_67L_, Q9UKT9 (peptide)
chain: FQCPVCGAVFTQKGNLLRHIKL
B9: 46F_47V_49P_50V_52G_53A_54V_55F_67L_, Q9UKT9 (peptide)
chain: FVCPVCGAVFTQKGNLLRHIKL
B10: 46F_47F_49P_50Q_52G_53A_54V_55F_67L_, Q9UKT9 (peptide)
chain: FFCPQCGAVFTQKGNLLRHIKL
B11: 46F_47Y_49N_50I_52G_53A_54V_55F_67L_, Q9UKT9 (peptide)
chain: FYCNICGAVFTQKGNLLRHIKL
B12: 46F_47M_49P_50V_52G_53A_54V_55F_67L_, Q9UKT9 (peptide)
chain: FMCPVCGAVFTQKGNLLRHIKL
B13: 46F_47V_49P_50Q_52G_53A_54V_55F_67L_, Q9UKT9 (peptide)
chain: FVCPQCGAVFTQKGNLLRHIKL
B14: 46F_47Q_49P_50Q_52G_53A_54V_55F_67L_, Q9UKT9 (peptide)
chain: FQCPQCGAVFTQKGNLLRHIKL
B15: 46F_47H_49D_50Q_52G_53A_54P_55F_67L_, Q9UKT9 (peptide)
chain: FHCDQCGAPFTQKGNLLRHIKL
B16: 46F_47K_49S_50V_52G_53H_54P_55F_67L_, Q9UKT9 (peptide)
chain: FKCSVCGHPFTQKGNLLRHIKL
B17: 46F_47Y_49P_50I_52G_53H_54M_55F_67L_, Q9UKT9 (peptide)
chain: FYCPICGHMFTQKGNLLRHIKL
B18: 46F_47E_49D_50V_52G_53A_54M_55F_67L_, Q9UKT9 (peptide)
chain: FECDVCGAMFTQKGNLLRHIKL
B19: 46F_47W_49E_50Q_52G_53A_54N_55F_67L_, Q9UKT9 (peptide)
chain: FWCEQCGANFTQKGNLLRHIKL
B20: 46F_47Q_49N_50V_52G_53A_54V_55F_67L_, Q9UKT9 (peptide)
chain: FQCNVCGAVFTQKGNLLRHIKL
B21: 46F_47I_49N_50V_52G_53A_54V_55F_67L_, Q9UKT9 (peptide)
chain: FICNVCGAVFTQKGNLLRHIKL
B22: 46F_47Y_49N_50V_52G_53A_54V_55F_67L_, Q9UKT9 (peptide)
chain: FYCNVCGAVFTQKGNLLRHIKL
B23: 46F_47W_49P_50Q_52G_53A_54Q_55F_67L_, Q9UKT9 (peptide)
chain: FWCPQCGAQFTQKGNLLRHIKL
B24: 46F_47V_49P_50Q_52G_53A_54Q_55F_67L_, Q9UKT9 (peptide)
chain: FVCPQCGAQFTQKGNLLRHIKL
B25: 46F_47V_49P_50V_52G_53A_54Q_55F_67L_, Q9UKT9 (peptide)
chain: FVCPVCGAQFTQKGNLLRHIKL
B26: 46F_47S_49P_50V_52G_53A_54Q_55F_67L_, Q9UKT9 (peptide)
chain: FSCPVCGAQFTQKGNLLRHIKL
B27: 46F_47W_49P_50V_52G_53A_54Q_55F_67L_, Q9UKT9 (peptide)
chain: FWCPVCGAQFTQKGNLLRHIKL
B28: 46F_47A_49P_50Q_52G_53A_54Q_55F_67L_, Q9UKT9 (peptide)
chain: FACPQCGAQFTQKGNLLRHIKL
B29: 46F_47M_49P_50V_52G_53A_54Q_55F_67L_, Q9UKT9 (peptide)
chain: FMCPVCGAQFTQKGNLLRHIKL
B30: 46F_47Y_49P_50V_52G_53A_54Q_55F_67L_, Q9UKT9 (peptide)
chain: FYCPVCGAQFTQKGNLLRHIKL
B31: 46F_47R_49P_50V_52G_53A_54Q_55F_67L_, Q9UKT9 (peptide)
chain: FRCPVCGAQFTQKGNLLRHIKL
B32: 46F_47C_49P_50V_52G_53A_54Q_55F_67L_, Q9UKT9 (peptide)
chain: FCCPVCGAQFTQKGNLLRHIKL
B33: 46F_47L_49P_50V_52G_53A_54Q_55F_67L_, Q9UKT9 (peptide)
chain: FLCPVCGAQFTQKGNLLRHIKL
B34: 46F_47F_49P_50V_52G_53A_54Q_55F_67L_, Q9UKT9 (peptide)
chain: FFCPVCGAQFTQKGNLLRHIKL

Target: T1, CRBN, Q96SW2
Test: log2 fold change of degron read counts, EGFP-low vs EGFP+ sorted cells (limma voom), compound-induced degradation; higher = more compound-induced degradation of the degron-EGFP fusion; degrons are variants of IKZF1/3 zinc finger 2; compound dose not given here
Details: Jurkat, 18 h
[1] = compound: compound 19 (5-tert-butyl-thalidomide)
[2] = compound: compound 22 (5-morpholino-thalidomide)
[3] = compound: compound 33 (diphenyl IMiD analogue)
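Also: pooled lentiviral library of zinc finger degron-EGFP fusions in mCherry-positive Jurkat cells, FACS-sorted after compound exposure, with degron abundance counted by next-generation sequencing.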

| Sequence | log2 fold change of degron read counts [1] | log2 fold change of degron read counts [2] | log2 fold change of degron read counts [3] | log2 fold change of degron read counts (compound: thalidomide) |
| --- | --- | --- | --- | --- |
| B1 | -2.5 | -2.32 | -1.56 | -1.14 |
| B2 | -1.64 | -1.04 | -1.94 | 0.449 |
| B3 | -2.43 | -2.68 | -2.59 | -1.81 |
| B4 | 3.56 | 2.4 | 2.72 | 1.15 |
| B5 | 1.86 | 1.28 | 2.79 | 1.39 |
| B6 | 0.0323 | -0.349 | 1.32 | 1.15 |
| B7 | -1.01 | 2.01 | 1.99 | 3.47 |
| B8 | -0.23 | 3.11 | 2.75 | 3.75 |
| B9 | -0.832 | 1.08 | 1.95 | 1.7 |
| B10 | 0.252 | 0.896 | 0.248 | -0.636 |
| B11 | 1.85 | 2.59 | 1.47 | -0.489 |
| B12 | -1.41 | -0.169 | 1.97 | 1.09 |
| B13 | -2.28 | -1.6 | 0.556 | -0.724 |
| B14 | -1.53 | 0.725 | 0.715 | 3.42 |
| B15 | -0.672 | -1.82 | -1.8 | -2.97 |
| B16 | -2.15 | -2.09 | -2.23 | -1.7 |
| B17 | -1.06 | -1.25 | -0.462 | -1.34 |

| Sequence | log2 fold change of degron read counts [1] | log2 fold change of degron read counts [2] | log2 fold change of degron read counts [3] | log2 fold change of degron read counts (compound: thalidomide) |
| --- | --- | --- | --- | --- |
| B18 | -2.71 | -3.65 | -2.05 | -1.53 |
| B19 | 0.0998 | 2.8 | -0.0431 | -0.721 |
| B20 | -1.74 | 1.21 | 1.22 | 3.41 |
| B21 | -2.28 | -1.69 | 0.455 | -0.566 |
| B22 | -0.0367 | 1.2 | 0.445 | -1.56 |
| B23 | 0.804 | 3.54 | 1.31 | 0.158 |
| B24 | -1.74 | 0.725 | 1.72 | 1.08 |
| B25 | -0.526 | 2.62 | 2.83 | 2.98 |
| B26 | 2.24 | 2.08 | 1.65 | 1.45 |
| B27 | 2.98 | 3.92 | 2.63 | 2.09 |
| B28 | 0.495 | -1.5 | -0.396 | -1.08 |
| B29 | -0.258 | 1.27 | 2.9 | 1.78 |
| B30 | 2.88 | 3.65 | 2.38 | 1.69 |
| B31 | -0.139 | 0.391 | 0.974 | 1.28 |
| B32 | 2.69 | 2.25 | 2.84 | 2.3 |
| B33 | 0.29 | -0.0233 | 1.82 | 1.61 |
| B34 | 3.11 | 3.47 | 2.43 | 1.92 |
